Screening data: PubChem BioAssay, several laboratories
Most compounds without a hit are left out; they make up all but 3.4% or so of the library.
KLK7 zymogen act – proKLK7 (human) activation, primary screen; AID 652039; activation, % at 7 µM; P49862; purified proKLK7, EDANS-DABCYL substrate fluorescence; 100% is mature enzyme control, 0% vehicle; actives 0.9% (n = 370,000);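 active means activation above the mean of all tested compounds plus 3 SD, computed per campaign excluding outliers beyond control limits, cut at about 13% in these data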
ADAM17 inh – inhibits human ADAM17 | actives 0.83% (n = 370,000) | AID 720648 | recombinant ADAM17, EDANS/DABCYL FRET peptide cleavage | inhibition, % at 6.95 µM | P78536;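 active means inhibition above the mean of compounds lying between control limits plus 3 SD, set per campaign, cut at about 8.5% in these data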;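 further: 0% = DMSO-only wells as the low control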
Target sequence (P78536 215-824 limits assumed): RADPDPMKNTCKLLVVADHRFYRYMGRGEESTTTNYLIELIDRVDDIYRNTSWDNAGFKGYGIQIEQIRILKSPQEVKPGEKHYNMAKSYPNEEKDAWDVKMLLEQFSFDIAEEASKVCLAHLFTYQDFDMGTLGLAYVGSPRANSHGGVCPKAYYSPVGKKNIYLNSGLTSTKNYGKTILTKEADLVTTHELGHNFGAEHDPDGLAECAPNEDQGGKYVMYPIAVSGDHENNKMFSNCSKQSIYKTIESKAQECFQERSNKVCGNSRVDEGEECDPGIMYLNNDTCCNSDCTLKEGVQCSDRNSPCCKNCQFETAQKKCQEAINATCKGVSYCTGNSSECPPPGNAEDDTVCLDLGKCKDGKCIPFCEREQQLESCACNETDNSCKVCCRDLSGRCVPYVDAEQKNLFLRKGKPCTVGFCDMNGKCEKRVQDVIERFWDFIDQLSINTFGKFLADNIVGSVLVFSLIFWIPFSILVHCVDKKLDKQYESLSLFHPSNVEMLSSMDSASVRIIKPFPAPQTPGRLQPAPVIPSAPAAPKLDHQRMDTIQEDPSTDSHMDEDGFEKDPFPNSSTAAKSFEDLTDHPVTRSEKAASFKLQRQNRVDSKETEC
ADAM10 inh – ADAM10 inhibition, QFRET primary screen | inhibition, % at 7 µM | O14672 | AID 720582 | actives 0.62% (n = 370,000) | recombinant ADAM10, EDANS/DABCYL FRET peptide cleavage, 3 h;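 active means inhibition above a per-campaign cutoff equal to the mean of compounds falling between control-based bounds plus 3 SD, cut at about 20% in these data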;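 further: 0% = DMSO wells while the 100% control is not disclosed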
sPLA2-III inh – Inhibits HGIII-sPLA2 liposome hydrolysis, primary screen. Q9NZ20. QFRET BODIPY PC-A2 liposome hydrolysis, fluorescence. inhibition, % at 12.2 µM. actives 0.56% (n = 370,000);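 active means inhibition above mean plus 3 SD of compounds lying within the high and low control bounds, cut at about 19% in these data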;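 further: 0% = median of test compound wells and 100% = no enzyme DMSO wells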
CendR NRP1 mod – alters CendR peptide binding to human NRP-1 | O14786 | FAM-RPARPAR peptide binding to NRP-1, fluorescence polarization | inhibition, % at 25 µM | actives 0.85% (n = 360,000) | AID 602438;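 active means inhibition or corrected inhibition above about 18%, plus a signal ratio from 0.5 to 1.5, limit read from the data, passing the limit was not always enough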
ADAM10 confirm – confirmation of inhibitors of human ADAM10; inhibition, % at 6.95 µM; ADAM10 QFRET peptide cleavage, EDANS fluorescence; shares compounds with ADAM10 inh; actives 1% (n = 2,100);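 active means inhibition above about 20% chosen separately for each screening run, limit read from the data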;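 further: 0% = DMSO wells and 100% = marimastat wells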
ADAM17 counter – counter-screen for ADAM10 exosite inhibitors: inhibitors of human ADAM17 | shares compounds with ADAM10 inh | ADAM17 QFRET peptide cleavage, EDANS fluorescence | inhibition, % at 6.95 µM | actives 0.5% (n = 2,100);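 active means mean triplicate inhibition above the solvent-only control wells' mean plus 3 SD, cut at about 12% in these data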;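 further: 0% = DMSO wells and 100% = marimastat wells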
* hit, by the source's call; i = inactive; nt = no result given.

SMILES	KLK7 zymogen act	ADAM17 inh	ADAM10 inh	sPLA2-III inh	CendR NRP1 mod	ADAM10 confirm	ADAM17 counter
Cc1ccc(CN2CCCCC(NC(=O)Nc3ccccc3-c3ccccc3)C2=O)cc1 (stereo not given)	-0.1	1.8	17.2	7.4	nt	nt	nt
COc1ccc(N2CCN(C(=S)Nc3ccc(C)cc3C)CC2)cc1	0.3	4.5	20.5*	5.1	9.0	0.4	-0.1
COc1ccc(S[C@]2(C(=O)N3CCN(c4ncccn4)CC3)CC(=O)N(C(=O)CCc3ccccc3)[C@@H]2c2ccc(OC)cc2)cc1	0.2	-0.3	-4.1	1.0	nt	nt	nt
COC(=O)[C@]12C[C@H](CC(=O)N3CCSCC3)C(=O)N(Cc3ccccc3)C1=C[C@H](COCc1ccccc1)O[C@@H]2C	0.7	-5.0	-4.5	-1.7	nt	nt	nt
Fc1ccc(CNCc2ccco2)cc1	-0.5	7.6	19.8*	14.8	14.7	-0.9	-0.2
O=C(CCc1ccccc1)N[C@H]1[C@H](OC(=O)c2ccco2)CCC[C@@]12C(=O)N(Cc1ccccc1)c1ccccc12	0.8	6.2	21.2*	-6.8	nt	4.1	1.6
S=C(Nc1ccc(Br)cc1)OC1CCC12CCC(c1ccccc1)CC2 (stereo not given)	0.3	2.6	5.2	-0.7	nt	nt	nt
c1cc2c3c(cccc3c1)C(N1CCCCC1)=N2	nt	nt	nt	nt	-3.0	nt	nt
O=C(NC(=S)Nc1ccccc1N1CCCC1)c1ccc(-c2cccc([N+](=O)[O-])c2)o1	-0.4	2.8	19.9*	-6.3	-4.5	2.0	1.1
CC(=O)c1cccc(NC(=O)c2ccc3c(c2)CCN3S(=O)(=O)c2ccccc2)c1	0.1	4.9	23.1*	-16.5	3.2	4.2	1.7
CCN(c1ccccc1)S(=O)(=O)c1ccc(Cl)c(NC(=O)COC(=O)c2ccc(O)cc2)c1	0.1	2.0	20.1*	-37.0	-11.0	2.7	0.4
CC(C)[C@H]1/C(=C/C2CC2)N2C(=O)C[C@@H](c3ccccc3)N=C2N1Cc1ccc2c(c1)OCO2	-0.1	-1.3	-1.3	2.0	nt	nt	nt
Cc1cc(S(=O)(=O)N2CCc3ccccc3C2)ccc1F	-0.4	1.7	22.3*	11.8	-3.1	0.7	0.5
COC(=O)[C@]12C[C@H](CC(=O)N3CCN(C(=O)C4CC4)CC3)C(=O)N(Cc3ccc(Cl)cc3Cl)C1=C[C@H](C(C)(C)C)O[C@@H]2C	1.1	2.1	4.1	-1.3	nt	nt	nt
CCc1ccc([C@H]2[C@@H]3C(=O)C[C@@H]4C(=O)N(C)C(=O)[C@@H]4[C@@H]3CN2S(=O)(=O)c2ccc(C)cc2)cc1	-0.2	2.8	11.7	-44.4	12.3	nt	nt
Clc1ccccc1CSc1nncn1NC/C=C/c1ccccc1	0.2	8.3	20.0*	-47.7	-9.7	0.3	0.3
O=c1[nH]cccc1-c1nc2ccccc2n1Cc1ccc(F)cc1	7.1	-410.0	i	-3.2	3.6	nt	nt
COc1ccc(CNS(=O)(=O)/C=C/c2ccc(F)cc2CNC(=O)OC(C)(C)C)cc1	-0.7	-1.0	1.5	-1.5	nt	nt	nt
O=C(CCc1ccc(S(=O)(=O)NC2CCCCC2)cc1)N(Cc1ccccc1)Cc1ccccc1	-0.3	6.5	21.1*	-32.9	1.0	7.3	2.1
CC(C)[C@H]1C=C(C(=O)O)O[C@@H](OCc2ccc(CO)cc2)C1	0.5	-3.4	-2.6	1.5	-3.9	nt	nt
COc1ccc2c(c1)CN1C(=O)N(Cc3ccccc3)S(=O)(=O)CC21 (stereo not given)	0.2	4.2	-0.8	6.8	nt	nt	nt
COc1ccc(Nc2nc(N)c([N+](=O)[O-])c(NC3CCCCC3)n2)cc1	1.0	5.8	30.8*	-17.0	-3.1	6.2	2.3
O=C(Cc1c[nH]c2ccccc12)Nc1ccc(Nc2cccnc2)c(-c2ccc(F)c(F)c2)c1	-0.3	7.2	1.6	-32.2	nt	nt	nt
